# Source: PubChem (Broad Institute)
# Compounds with a hit are over-represented: about 6.7% of the library has one in this group of screens.
# Pf Dd2 growth – P. falciparum Dd2 growth inhibitors, primary screen, SYBR Green fluorescence, single dose replicates; 72 h; stronger effect = lower value; activity change, % at 10 µM; 2.3% of 94,000 active; AID 1159554, 2015; in the data active = activity change below about -80%; inconclusive = no clear call, values can overlap the other calls
# T cruzi growth-1 – T. cruzi intracellular proliferation inhibitors, primary screen, cell-based, beta-gal Tulahuen parasites, NIH3T3 host, luminescence. AID 624255, 2012. 5.9% of 77,000 active. T. cruzi beta-gal in NIH3T3, GalScreen luminescence, 90 h. inhibition, % at 8.34 µM;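 active = mean inhibition above about 93%, with at least 55% of replicates each passing it, limit read from the data, passing the limit was not always enough; inconclusive = only one of those two conditions holds; inactive = neither condition holds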
# C diff growth – C. difficile growth inhibitors, primary screen, HTS | 0.25% of 86,000 active | growth activity, negative = inhibition, % at 16 µg/mL (by protocol) | Clostridium difficile clinical isolate growth, OD600, 24 h; stronger effect = lower value;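 active = mean growth activity at or below -80% and every replicate also at or below -80%; inconclusive = mean at or below -80% but some replicate above -80%; inactive = mean growth activity above -80%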;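 note: 0% = DMSO wells and -100% = levofloxacin 16 µg/mL wells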
# T cruzi growth-2 – T. cruzi intracellular proliferation inhibitors, confirmation, cell-based, NIH3T3 host, beta-gal parasite, luminescence, cherry-pick. shares compounds with T cruzi growth-1. T. cruzi beta-gal in NIH3T3, GalScreen luminescence, 90 h. inhibition, % at 8.35 µM. 72% of 5,600 active. AID 651739, 2012;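 active = mean replicate inhibition above about 95% and at least 55% of replicates individually reaching it, limit read from the data; inconclusive = only one of the two criteria is met; inactive = neither criterion is met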
# T cruzi growth-3 – inhibitors of intracellular T. cruzi replication, confirmation, NIH3T3 host cells, beta-gal parasites, cherry-pick, set 2. shares compounds with T cruzi growth-1. T. cruzi beta-gal in NIH3T3, GalScreen luminescence, 90 h. inhibition, % at 2.09 µM. 21% of 5,600 active;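 active = mean inhibition above about 95%, with at least 55% of replicates also reaching it, limit read from the data; inconclusive = meets just one of the two conditions; inactive = meets neither condition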;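 note: plate controls were neutral control median for no effect and positive control median for full effect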
# NIH3T3 tox – cytotoxicity in mouse NIH/3T3 fibroblasts, confirmation, cytotoxicity control for T. cruzi proliferation inhibitor project, cell-based, cherry-pick, single point; AID 651742, 2012; cytotoxicity (signal decrease), % at 8.35 µM; shares compounds with T cruzi growth-1; NIH/3T3 viability, CellTiter-Glo ATP luminescence, 90 h; 14% of 5,600 active;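 active = mean signal decrease across replicates above about 35% based on untreated-well scatter, with enough replicates individually passing, limit read from the data; inconclusive = no rule stated though some were filed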;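 note: 0% = median of neutral control wells and 100% = median of positive control wells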
# NIH3T3 tox 2 – NIH/3T3 fibroblast cytotoxicity, confirmation, cytotoxicity control, cell-based, cherry-pick, single point, set 2 | shares compounds with T cruzi growth-1 | NIH/3T3 viability, CellTiter-Glo ATP luminescence, 90 h | inhibition, % at 24.9 µM | 56% of 5,600 active | AID 651744, 2012;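 active = mean loss of cell viability signal at or above a set limit, and enough replicates individually reaching it; inconclusive = meets only the mean limit or only the replicate share; inactive = meets neither condition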;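 note: 0% = median of neutral control wells and 100% = median of positive control wells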
# The depositor's hits bear a star; ? = inconclusive; · = no result shown.
SMILES,Pf Dd2 growth,T cruzi growth-1,C diff growth,T cruzi growth-2,T cruzi growth-3,NIH3T3 tox,NIH3T3 tox 2
CC(C)NC(=O)N(C)C[C@H]1Oc2ncc(C#Cc3ccccc3F)cc2C(=O)N([C@H](C)CO)C[C@H]1C,-55.4,72.4,-0.1,·,·,·,·
CCCN(C)C[C@@H]1Oc2cc(C#Cc3ccccn3)ccc2S(=O)(=O)N([C@@H](C)CO)C[C@@H]1C,-77.4,52.4,6.1,·,·,·,·
COc1ccc(S(=O)(=O)N(C)C[C@@H]2Oc3cc(-c4cccc(F)c4)ccc3S(=O)(=O)N([C@@H](C)CO)C[C@@H]2C)cc1,-69.1,·,8.4,·,·,·,·
C[C@@H]1CN([C@@H](C)CO)S(=O)(=O)c2ccc(-c3cccc(F)c3)cc2O[C@@H]1CN(C)C,·,-5.6,-3.7,·,·,·,·
O=C(C[C@H]1C=C[C@@H](NS(=O)(=O)c2ccc(F)cc2)[C@H](CO)O1)NCCc1ccncc1,10.9,-34.8,0.0,·,·,·,·
Cc1ccc(S(=O)(=O)Nc2ccc3c(c2)C(=O)N([C@H](C)CO)C[C@H](C)[C@H](CN(C)S(=O)(=O)c2cn(C)cn2)OCCCC[C@@H](C)O3)cc1,29.2,-42.0,0.8,·,·,·,·
C/C=C/c1ccc([C@@H]2[C@H]3CN(Cc4ccccc4)CC(=O)N3[C@H]2CO)cc1,-32.2,·,0.1,·,·,·,·
O=C(CN1CCOCC1)N[C@H]1CC[C@H](CCNC(=O)C2CCCC2)O[C@H]1CO,-3.1,·,-1.4,·,·,·,·
C[C@@H]1CN([C@@H](C)CO)S(=O)(=O)c2ccc(C3=CCCCC3)cc2O[C@H]1CN(C)Cc1cncnc1,-22.4,90.2,-6.0,·,·,·,·
C[C@@H]1CN([C@@H](C)CO)C(=O)c2cc(C#CCN(C)C)cnc2O[C@H]1CN(C)S(=O)(=O)c1ccccc1,-13.5,97.3*,9.2,101.6*,86.8,-23.2,-5.7
COc1ccc(-c2cnc3c(c2)C(=O)N([C@H](C)CO)C[C@H](C)[C@@H](CN(C)C(=O)CN(C)C)O3)cc1,-6.6,105.4*,-6.6,35.6,3.3,23.3,1.7
OC[C@@H]1[C@H](c2ccc(-c3ccc(F)cc3)cc2)[C@@H]2CN(CCC(F)(F)F)CCCCN12,2.5,?,49.8,105.1*,94.7,40.5*,104.7*
O=C(c1cccc(F)c1)N1CCCCN2[C@H](CO)[C@H](c3ccc(-c4ccc(F)cc4)cc3)[C@H]2C1,-37.8,111.0*,31.3,101.7*,84.8,16.1,104.1*
COCCNC(=O)c1cc2c(c(-c3cccc(C#CCN(C)C)c3)n1)[C@H](CCO)N(S(=O)C(C)(C)C)C2 (stereo partly specified),·,66.9,-5.3,·,·,·,·
C[C@@H]1CN([C@H](C)CO)C(=O)c2cccc(NC(=O)C3CC3)c2O[C@H]1CN(C)C(=O)Nc1ccccc1,24.5,54.8,-4.0,·,·,·,·
C[C@H](CO)N1C[C@H](C)[C@H](CN(C)S(=O)(=O)c2cccs2)Oc2ncc(-c3cc4ccccc4o3)cc2C1=O,-74.6,123.0*,14.8,110.0*,75.3,35.1*,15.0
O=C(c1cccc(F)c1)N1CCCCN2[C@H](CO)[C@@H](c3ccc(-c4ccc(F)cc4)cc3)[C@H]2C1,31.2,80.2,3.8,·,·,·,·
O=S(=O)(c1ccc(F)cc1)N1CCCCN2[C@H](CO)[C@H](c3ccc(C#CC4CC4)cc3)[C@H]2C1,-49.7,100.9*,55.9,103.7*,82.8,42.9*,105.4*
